Assay outcomes (PubChem BioAssay)
Compounds with a hit are over-represented: about 8.2% of the library has one in this group of screens.
ELG1 repair inh: blocks ELG1-dependent DNA repair in HEK293T cells | HEK293T ELG1-luciferase reporter, luminescence, 16 h; DNA damage induced by 5-fluorouridine | Potency, µM (top dose mostly 46.1 µM), actives largely listed as inhibitors | actives 2.3% (n = 330,000) | AID 504467; note: nearly all actives have a fitted effect of over 55% in size
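HEK293T cells expressing luciferase-tagged ELG1 (2,000/well) received 5-Fluorouridine plus compound or DMSO for 16 hr at 37 °C. Luciferase was read by ONE-Glo luminescence after 30 min at room temperature.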
KB-V1 cytotox: KB-V1 MDR subline cytotoxicity | KB-V1 MDR cells viability, CellTiter-Glo, 72 h | Potency, µM (top dose mostly 46.1 µM), hits mostly cytotoxic | actives 3.4% (n = 400,000) | AID 1347076; note: nearly all actives have a fitted effect of over 60% in size
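Cytotoxicity via CellTiter-Glo luminescence after 72 h compound exposure at 37 degrees C. Cells: drug-selected KB-V1 line, DMEM phenol-red free plus 10% FBS. Compounds tested at multiple concentrations; normalized data fitted to concentration-effect curves.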
KB-3-1 cytotox: KB-3-1 parental cell cytotoxicity; Potency, µM (highest dose often 46.1 µM), usual class: cytotoxic; KB-3-1 viability, CellTiter-Glo ATP luminescence, 72 h; actives 1.4% (n = 400,000); AID 1347075; note: nearly all actives have a fitted effect of over 60% in size
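Using CellTiter-Glo luminescence, growth of non-resistant KB-3-1 adenocarcinoma cells is assessed 72 h after pin-tool compound addition at 37 °C. Normalized responses across the concentration series yield fitted curves.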
SW480 rereplic: DNA re-replication induction in SW480 cells; SW480 DNA re-replication, Hoechst DNA content imaging, 48 h; Potency, µM (highest dose often 46.1 µM), actives largely listed as activators; actives 1.8% (n = 340,000); note: nearly all actives have a fitted effect of over 55% in size
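Treated cells incubate 48 hr (37 C, 5% CO2), are stained 40 min with Hoechst, and nuclear fluorescence is enumerated; a rise in nuclei with high DNA signal marks re-replication.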
MCF10A rerep: DNA re-replication induction in MCF 10a cells; MCF 10A DNA re-replication, Hoechst nuclear intensity, 48 h; Potency, µM (highest dose often 46.1 µM), usual class: activators; actives 2.9% (n = 350,000); AID 624296; note: nearly all actives have a fitted effect of over 50% in size
Of the large screens only hits and unclear results are named; the others gave an inactive call; ! = a repeat was not active. Calls come from the whole dose curve; as a rule, active = well fitted curve in the direction sought with a large enough effect; inconclusive = small, poorly fitted or top-dose-only effect, or another doubt; inactive = no such curve, though single readings can be large; an effect the other way counts as inactive or inconclusive.

O=C(c1ccncc1)c1ccc(N2CCN(C3CC(=O)N(Cc4ccccc4)C3=O)CC2)cc1 (centres undefined)	ELG1 repair inh inconclusive, KB-V1 cytotox 16µM, KB-3-1 cytotox inconclusive, MCF10A rerep inconclusive
Clc1ccc(-n2ncc3c(NCC4CCCO4)ncnc32)cc1 (centres undefined)	ELG1 repair inh inconclusive, KB-V1 cytotox 11.6µM, KB-3-1 cytotox 23.1µM, SW480 rereplic 18.4µM, MCF10A rerep inconclusive
CCCCN(C(=O)CCCc1nc2ccccc2c(=O)[nH]1)c1c(N)n(CCCC)c(=O)[nH]c1=O	KB-3-1 cytotox inconclusive
O=C(Cc1ccc(Cl)cc1)Nc1cccc(-c2nnc(-c3ccco3)o2)c1	KB-V1 cytotox 0.581µM, KB-3-1 cytotox inconclusive
CN(C)CCN1CCN(C2CN(C3CCCC3)S(=O)(=O)C2)CC1 (centres undefined)	none (no result: ELG1 repair inh, SW480 rereplic, MCF10A rerep)
CC(C)Nc1nc(-c2ccncc2)nc(-c2ccccc2)c1C#N	none
CCOC(=O)N1CCN(Cc2nc(-c3ccc(Cl)cc3)no2)CC1	none
C=CC(=O)Nc1cccc(Oc2ccnc(Nc3ccc(N4CCN(C)CC4)cc3)n2)c1	KB-3-1 cytotox inconclusive, SW480 rereplic inconclusive, MCF10A rerep 18.4µM (no result: ELG1 repair inh)
NC(C(=O)O)C1ON=C(Cl)C1O (centres undefined)	KB-V1 cytotox 1.6µM, KB-3-1 cytotox 0.33µM, SW480 rereplic inconclusive (no result: ELG1 repair inh)
CC(C)Sc1nc2c(cnn2-c2ccc(Cl)cc2)c(=O)[nH]1	none
COc1ccc(-c2cc(CNC(=O)CN(C)Cc3ccccc3)on2)cc1	KB-V1 cytotox 2.6µM
COc1ccc(-c2nc3scc(CCNC(=O)c4cc(OC)cc(OC)c4)n3n2)cc1	KB-3-1 cytotox inconclusive (no result: ELG1 repair inh, SW480 rereplic, MCF10A rerep)
CCOC(=O)c1ccc(Nc2c(-c3ccc(O)cc3)nc3nc[nH]n23)cc1	none (no result: ELG1 repair inh, SW480 rereplic, MCF10A rerep)
Cc1csc(NC(=O)c2ccc(Cn3nc(C)c(Br)c3C)o2)n1	ELG1 repair inh 9.2µM, KB-V1 cytotox 2.6µM, KB-3-1 cytotox inconclusive, MCF10A rerep inconclusive
COc1ccc(-n2nnnc2-c2cnc3cc4c(cc3c2C)OCO4)cc1	KB-V1 cytotox 9.2µM
Cc1cc(C)n(CCC(=O)N/N=C/c2c(O)ccc3ccccc23)n1	ELG1 repair inh 3.7µM, SW480 rereplic inconclusive, MCF10A rerep inconclusive
COc1ccc(/C=C/C(=O)O)cc1S(=O)(=O)NCc1cccnc1	none
CCCn1c(CN(C)Cc2ccccc2)nc2c1c(=O)n(C)c(=O)n2C	ELG1 repair inh 11.6µM, KB-V1 cytotox inconclusive
CCOC(=O)c1ccc(NCc2ccc3c(c2)OCO3)cc1	ELG1 repair inh inconclusive, KB-V1 cytotox 21µM, SW480 rereplic inconclusive, MCF10A rerep inconclusive
Cc1cc(C)cc(NC(=O)c2cccc3c2C(=O)N(C2CCCCC2)C3)c1	ELG1 repair inh inconclusive
O=S(=O)(c1cc(Cl)c(Cl)cc1Cl)N1CCN2CCCC2C1 (centres undefined)	SW480 rereplic 0.366µM
CCCn1c(C(=O)OC)cc2c1ccn2-c1ccc(F)cc1	MCF10A rerep 23µM
COc1cccc(/C=C2/SC(=S)N(CC(=O)Nc3nccs3)C2=O)c1	KB-V1 cytotox inconclusive (no result: ELG1 repair inh, SW480 rereplic, MCF10A rerep)
CCCCCCCCN1C(=O)[C@H](CC(=O)NCc2ccc(OC)c(OC)c2)C[C@@]2(C(=O)OC)CC(C)(C)CC=C12	KB-V1 cytotox 20.6µM, KB-3-1 cytotox inconclusive (no result: ELG1 repair inh, SW480 rereplic, MCF10A rerep)
COc1ccccc1OCC(=O)NN=C(Cc1ccccc1)Cc1ccccc1	KB-V1 cytotox inconclusive, SW480 rereplic inconclusive, MCF10A rerep inconclusive
O=C(Nc1cccc(F)c1)N1CCc2nc(NCc3cccc(Oc4ccccc4)c3)ncc2C1	KB-V1 cytotox 18.4µM, KB-3-1 cytotox inconclusive (no result: ELG1 repair inh, SW480 rereplic, MCF10A rerep)
Cc1ccc(S(=O)(=O)N2CCC(C(=O)Nc3ccccc3N3CCCCC3)CC2)cc1	ELG1 repair inh inconclusive
CC(=O)Nc1ccc(Nc2nc(-c3ccccc3)nc3ccccc23)cc1	ELG1 repair inh inconclusive, KB-V1 cytotox inconclusive, KB-3-1 cytotox inconclusive, MCF10A rerep inconclusive
COC(=O)c1sc(NC(=O)c2ccc([N+](=O)[O-])o2)c(C#N)c1C	ELG1 repair inh 4.6µM, KB-3-1 cytotox inconclusive, SW480 rereplic 3.3µM, MCF10A rerep 2.9µM
COc1cc(C2=NOC(C(=O)NCc3ccco3)C2)cc(OC)c1OC (centres undefined)	KB-V1 cytotox 2.9µM, SW480 rereplic inconclusive, MCF10A rerep inconclusive
NC(=S)N/N=C/c1coc2c(ccc3ccccc32)c1=O	ELG1 repair inh inconclusive, KB-V1 cytotox 5.2µM, KB-3-1 cytotox 6.5µM
Oc1ccccc1/C=N/NC(=S)NC1CC2C=CC1C2 (centres undefined)	ELG1 repair inh inconclusive, KB-3-1 cytotox inconclusive, MCF10A rerep 10µM
CCC1=NN(C(=O)COc2ccccc2)C(O)(c2ccc(Br)cc2)C1 (centres undefined)	ELG1 repair inh inconclusive, MCF10A rerep inconclusive
COc1ccc(Cl)cc1NC(=O)CSc1nc2sccc2c(=O)[nH]1	MCF10A rerep 21µM
CCn1c2ccccc2c2cnc(N=CN(C)C)c(C#N)c21	ELG1 repair inh inconclusive, KB-V1 cytotox 7.31µM
O=C(Nc1nc(-c2nc3ccccc3s2)cs1)c1ccc(S(=O)(=O)N2CCOCC2)cc1	ELG1 repair inh inconclusive, KB-V1 cytotox 4.6µM, KB-3-1 cytotox inconclusive
Cc1cccc(C)c1NC(=O)C1c2ccccc2OCC(=O)N1Cc1ccc2c(c1)OCO2 (centres undefined)	none (no result: ELG1 repair inh, SW480 rereplic, MCF10A rerep)
CC1CCN(Cc2c(C(=O)N/N=C/c3cccc(Cl)c3)nnn2-c2nonc2N)CC1	MCF10A rerep inconclusive
CC(C)Cn1c(=O)c(C(=O)Nc2ccncc2)c(O)c2ccccc21	KB-3-1 cytotox 7.31µM, SW480 rereplic inconclusive, MCF10A rerep inconclusive (no result: ELG1 repair inh)
O=C(NCCc1csc(-c2ccc(Cl)cc2)n1)c1ccco1	ELG1 repair inh inconclusive
O=C(c1cnn(C(=O)COc2ccc(Cl)cc2)c1)c1ccccc1O	ELG1 repair inh inconclusive
O=C(CCN1C(=O)/C(=C/c2ccccc2Cl)SC1=S)NC1C=CS(=O)(=O)C1 (centres undefined)	SW480 rereplic inconclusive, MCF10A rerep 15µM
CCCCNC(=O)C1(N2C(=O)c3ccccc3C2=O)CCCC1	SW480 rereplic inconclusive (no result: ELG1 repair inh)
CCOC(=O)c1c(NC(=O)CN2CCOCC2)sc(C(=O)NC)c1C	none
COc1ccc(-c2noc(C3CCCN(C(=O)c4ccccc4)C3)n2)cc1 (centres undefined)	none
Cc1noc(C)c1NC(=O)N(C)C[C@H]1Oc2ccc(NC(=O)Nc3ccc(C(F)(F)F)cc3)cc2C(=O)N([C@H](C)CO)C[C@@H]1C	ELG1 repair inh inconclusive
CCN1C(=O)C(=Cc2cccc(OC)c2Oc2ccc([N+](=O)[O-])cc2[N+](=O)[O-])SC1=S	ELG1 repair inh inconclusive, KB-V1 cytotox inconclusive, KB-3-1 cytotox 23.1µM, SW480 rereplic 4.61µM, MCF10A rerep inconclusive
Cc1ccccc1Cn1cc(NC(=O)c2cc3nc(-c4ccco4)cc(C(F)(F)F)n3n2)cn1	ELG1 repair inh 6.5µM
COc1ccc(Nc2ncc(C(=O)N3CCC(C(N)=O)CC3)c3ccccc23)cc1	none
O=C1c2ccccc2NC(c2cccs2)N1O (centres undefined)	none
COc1ccc(S(=O)(=O)N2CCN(C(=O)c3cc(-c4ccc(Br)cc4)n[nH]3)CC2)cc1OC	ELG1 repair inh 23µM, KB-3-1 cytotox inconclusive, SW480 rereplic inconclusive
O=C(CN1c2ccccc2Sc2ccccc21)NNC(=S)Nc1ccc(Cl)cc1Cl	KB-V1 cytotox 13µM, KB-3-1 cytotox 20.6µM, MCF10A rerep inconclusive
CCOC(=O)C1=CN(Cc2cccc(F)c2)S(=O)(=O)N(CC)C1c1ccc(Br)cc1F (centres undefined)	KB-V1 cytotox inconclusive, KB-3-1 cytotox inconclusive, SW480 rereplic inconclusive
O=C(NC12CC3CC(CC(C3)C1)C2)c1cccnc1	none
